Experimental data from the supplement of paper PMC12636033.
± gives the standard deviation of the averaged measurements. Over roughly 33,000 sequences, “E-score (rank enrichment, -0.5 to 0.5)” has its median near -0.0028; the highest 2% begin near 0.23. This excerpt belongs to a sample that is enriched for the highest values.

These sequences were tested on 2Sb-muMax20 (muMax20 with two 1,3-bis(methyl)benzene Cys staples, A13C/A17C and Q88C/A92C, C-terminal Lys) (assay: PBM 8-mer E-score (E-score (rank enrichment, -0.5 to 0.5)); higher = stronger preferential binding).
Experimental: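 Protein binding microarray (universal PBM chip covering all 10-mers in fixed probe flanks) with chemically synthesized human Max(13-93) bHLH-LZ analogs (not full-length Max) bearing noncanonical residues (hArg, Tha, Aib, Nle at 65) and aromatic Cys staples. Read-out per 8-mer (and its reverse complement): E-score (rank-based enrichment, -0.5 to 0.5) and Z-score of median probe intensity.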

| Sequence | PBM 8-mer E-score |
| --- | --- |
| CCCCACCG | 0.11 ± 0.1 |
| AATGAGAA | -0.0163 ± 0.03 |
| ACTTGGGA | -0.129 ± 0.03 |
| AAAGGAGA | 0.102 ± 0.13 |
| CGTGGGGA | 0.0752 ± 0.016 |
| AACCCCAA | 0.331 ± 0.019 |
| TGACCCCA | 0.111 ± 0.032 |
| AAGGGTTG | 0.0938 ± 0.044 |
| ACCGTGAG | -0.24 ± 0.025 |
| TGCTAGCA | 0.245 ± 0.069 |
| ATATTTTA | 0.238 ± 0.0056 |
| AACTATAA | 0.102 ± 0.024 |
| CACTCCGG | -0.0338 ± 0.0072 |
| AGTCTACA | -0.0861 ± 0.047 |
| ATTAATTG | 0.175 ± 0.039 |
| CCCGAGAG | -0.255 ± 0.041 |
| GAGCAGCA | -0.143 ± 0.042 |
| TGAAACAA | 0.261 ± 0.053 |
| ATTTTACG | 0.126 ± 0.054 |
| AATGATAA | 0.0436 ± 0.05 |
| ATGTTAAC | 0.306 ± 0.013 |
| GACCCATA | 0.23906 ± 6.4e-05 |
| GAAGGCGC | -0.0372 ± 0.063 |

| Sequence | PBM 8-mer E-score |
| --- | --- |
| CTAAGTAC | 0.0248 ± 0.0083 |
| CCGATAGG | -0.0782 ± 0.013 |
| CAATGGGA | 0.0389 ± 0.029 |
| GGAAGTAA | 0.262 ± 0.0039 |
| CAGAGCAG | -0.155 ± 0.026 |
| CACATCGG | -0.0961 ± 0.052 |
| GATAACCA | 0.25 ± 0.0028 |
| AATCATGA | 0.136 ± 0.035 |
| GATAGCCC | 0.0239 ± 0.026 |
| ACCACGCA | -0.0882 ± 0.019 |
| CATATTAA | 0.238 ± 0.062 |
| TTATATAA | 0.241 ± 0.086 |
| CCCCCTCC | -0.0384 ± 0.17 |
| AATCCTGT | 0.0436 ± 0.00074 |
| AACTAATA | 0.263 ± 0.029 |
| AGACAATC | 0.113 ± 0.029 |
| AGCAGAGG | -0.0143 ± 0.0075 |
| ACGAACTG | -0.134 ± 0.02 |
| ATATGAAC | 0.111 ± 0.0082 |
| ACACCCTC | 0.0661 ± 0.073 |
| ATAAGGAC | -0.0224 ± 0.047 |
| CATGGCAA | -0.0308 ± 0.0076 |
| AATTCCCC | 0.162 ± 0.019 |

| Sequence | PBM 8-mer E-score |
| --- | --- |
| ATATTAAA | 0.234 ± 0.046 |
| ACTGGTGC | -0.0379 ± 0.026 |
| CGAAATTA | -0.0924 ± 0.033 |
| AAAGTTTC | -0.0128 ± 0.036 |
| AGGTATAA | 0.147 ± 0.0065 |
| GTGGGGGA | 0.0894 ± 0.033 |
| ACTACTAC | 0.0819 ± 0.046 |
| ATGTGGAA | 0.173 ± 0.015 |
| ACTATCGC | 0.097 ± 0.036 |
| CCATCTTC | 0.0281 ± 0.036 |
| AGTGCTGC | -0.166 ± 0.021 |
| AGTCATTG | 0.264 ± 0.034 |
| GAAATTTC | 0.245 ± 0.17 |
| GAAAGACC | -0.0392 ± 0.039 |
| GCGTGTTA | 0.0351 ± 0.018 |
| AACAATTC | 0.141 ± 0.011 |
| AGAGACCA | 0.0299 ± 0.014 |
| AATTAATT | 0.167 ± 0.077 |
| ATTTAGCG | 0.0611 ± 0.079 |
| AAACCCTA | 0.244 ± 0.089 |
| CGGATAAA | 0.0371 ± 0.069 |
| GGAACATA | 0.0124 ± 0.063 |
| GCCCCACA | 0.156 ± 0.1 |

| Sequence | PBM 8-mer E-score |
| --- | --- |
| AATATACT | 0.0704 ± 0.03 |
| TCCTACGA | -0.0774 ± 0.011 |
| AAATCTGG | -0.19725 ± 4.2e-05 |
| AGGTAAAT | 0.0873 ± 0.074 |
| ATACACAT | 0.244 ± 0.02 |
| GATTGCGA | -0.103 ± 0.03 |
| ATACGTGA | 0.0108 ± 0.014 |
| GGATCTAC | -0.141 ± 0.02 |
| AATAAACA | 0.195 ± 0.025 |
| ATTGTTTG | 0.106 ± 0.05 |
| ACTTTCTG | -0.0565 ± 0.016 |
| AGCATTAA | 0.245 ± 0.037 |
| ACACGAGT | 0.248 ± 0.044 |
| AATCACAT | 0.245 ± 0.025 |
| CTGATTAA | 0.0112 ± 0.038 |
| GGTGGGCA | 0.262 ± 0.0056 |
| AGATGCGC | 0.0628 ± 0.014 |
| GCGGGGGA | 0.0111 ± 0.068 |
| AGACCTAG | -0.205 ± 0.0049 |
| CTCCACTA | 0.0307 ± 0.041 |
| CCACGTAG | -0.0491 ± 0.031 |
| GTATTAAA | 0.177 ± 0.05 |
| ATACAACA | 0.239 ± 0.053 |

| Sequence | PBM 8-mer E-score |
| --- | --- |
| ATCAAGAA | 0.121 ± 0.044 |
| CCTCCCAA | 0.0447 ± 0.088 |
| GCACCCCC | -0.265 ± 0.028 |
| ATAATGTC | 0.238 ± 0.021 |
| CATGTGCC | 0.161 ± 0.0077 |
| CGTAGCAA | -0.0306 ± 0.0061 |
| ACGTACGT | 0.0796 ± 0.0024 |
| TAACCGTA | 0.179 ± 0.033 |
| CAAGGGGG | -0.105 ± 0.048 |
| ACATGTTG | 0.289 ± 0.023 |
| ATCTCCAA | 0.107 ± 0.026 |
| ACACCCAC | 0.2 ± 0.028 |
| AAAGAATG | 0.0117 ± 0.014 |
| GAGACGCA | 0.0251 ± 0.025 |
| TCCTGGAA | -0.283 ± 0.06 |
| CCTTACTC | 0.123 ± 0.032 |
| TGATGGCA | 0.0723 ± 0.063 |
| CATGATTC | 0.0849 ± 0.046 |
| CTCATTAA | 0.154 ± 0.064 |
| AATGCAAA | 0.247 ± 0.034 |
| GGCAATAC | -0.0237 ± 0.039 |
| TACATACA | 0.235 ± 0.031 |
| AACAAACC | 0.0286 ± 0.068 |

| Sequence | PBM 8-mer E-score |
| --- | --- |
| ACCACGTG | 0.432 ± 0.025 |
| AGCGACCG | -0.22 ± 0.0069 |
| ATGCTAGC | 0.17 ± 0.0032 |
| ACCAATTC | -0.0487 ± 0.032 |
| GATACGCA | 0.115 ± 0.031 |
| AACGTGCC | 0.0151 ± 0.03 |
| TCTAGTCA | 0.105 ± 0.035 |
| CGGCGGGA | -0.205 ± 0.01 |
| GGACAAAA | 0.0253 ± 0.017 |
| AATAGAGC | 0.0926 ± 0.04 |
| ACCCTTGA | -0.145 ± 0.041 |
| GGAGGGAC | -0.162 ± 0.097 |
| AAGGCACT | 0.0491 ± 0.026 |
| AAAAAACC | 0.143 ± 0.026 |
| AGCTATTA | 0.251 ± 0.019 |
| AAACAAAT | 0.262 ± 0.056 |
| ACACGTGG | 0.416 ± 0.0009 |
| ATTAATGG | 0.0434 ± 0.0092 |
| CTATTTTA | 0.193 ± 0.048 |
| AACCACGC | -0.0289 ± 0.036 |
| CACAAGTC | -0.0773 ± 0.025 |
| CAACCCCG | -0.0958 ± 0.017 |
| CAGTATGA | 0.103 ± 0.036 |

| Sequence | PBM 8-mer E-score |
| --- | --- |
| ACTTATGC | -0.0277 ± 0.024 |
| ATTAGTTG | 0.205 ± 0.022 |
| TGTTTCAA | 0.13 ± 0.063 |
| CCAACCCC | 0.19 ± 0.044 |
| TATTAATA | 0.296 ± 0.027 |
| AATGCATC | 0.174 ± 0.028 |
| ACACGCGG | 0.145 ± 0.026 |
| TACTTCAA | 0.265 ± 0.047 |
| GAGGGGCA | 0.0724 ± 0.043 |
| ACTGGCAC | -0.112 ± 0.0073 |
| CACAGCAA | 0.0823 ± 0.098 |
| GGTTTATA | 0.047 ± 0.079 |
| AAGGTTCC | -0.178 ± 0.069 |
| GCTCTGGA | -0.0441 ± 0.02 |
| CGCGTCGC | -0.0885 ± 0.02 |
| CGGGGGAA | -0.121 ± 0.028 |
| ACCGGGCA | -0.237 ± 0.053 |
| ATCGGGAG | -0.0438 ± 0.039 |
| AAACAAAA | 0.133 ± 0.04 |
